Inconclusive results are not listed. Active and inactive are the calls of the source. Unless noted, calls come from the whole dose curve; as a rule, active = well fitted curve in the direction sought with a large enough effect; inconclusive = small, poorly fitted or top-dose-only effect, or another doubt; inactive = no such curve, though single readings can be large; an effect the other way counts as inactive or inconclusive.
Experiments:
[1] = qHTS for differential inhibitors of proliferation of Plasmodium falciparum line HB3 (AID 1886); conditions: Potency: Plasmodium falciparum HB3 proliferation inhibition;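 note: parasites grown with compound for 72 h before SYBR Green readout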; note: potency is the fitted concentration of half-maximal effect
[2] = target: Ferritin light chain (Equus caballus) (UniProt P02791); assay: qHTS Validation Assay for Identification of Novel General Anesthetics (AID 2323)
Outline: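 Normalized fluorescence response, scaled between free 1-AMA and 1-AMA/apoferritin complex, fitted to a four-parameter Hill equation for concentration-effect values. Binding mix: 10 uM horse-spleen apoferritin, 50% saturated 1-AMA in PBS; read 380/535 nm after 10 min.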

[3] = Validation screen for inhibitors of Lassa infection (AID 463096; calls by dose curve; note: potency is the fitted concentration of half-maximal effect)
[4] = target: DNA polymerase III PolC-type (Bacillus subtilis (strain 168)) (UniProt P13267); assay: qHTS Validation Assay for the Inhibitors of DNA Replication in Gram-Positive Bacteria (AID 485295);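 note: reconstituted holoenzyme with PolC plus beta clamp SSB and primase; PicoGreen fluorescence of double-stranded DNA made on primed circular M13 template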
Outline: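 Inhibition of DNA synthesis by the reconstituted PolC holoenzyme, monitored through PicoGreen staining of dsDNA formed from ssM13Gori, dNTPs and NTPs, with compound preincubation and room-temperature reaction.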

[5] = target: ATP-dependent DNA helicase Q1 (Homo sapiens) (UniProt P46063); assay: qHTS Validation Assay for Inhibitors of RecQ-Like Dna Helicase 1 (RECQ1) (AID 2353)
Outline: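 50 nM RECQ1T1 preincubated 15 min with compound in Tris pH 8.0 buffer with MgCl2, DTT, Tween-20 and 2.5 ug/ml poly(dI-dC); started with 200 nM TAMRA/BHQ-2 forked duplex and 2 mM ATP. Unwinding read as fluorescence (525/598 nm), two reads 2 h apart.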

[6] = Cytometric Cell-Based qHTS for Inhibitors of the mTORC1 Signaling Pathway in MEF (Tsc2-/-, p53-/-) Cells (AID 2660);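 note: Tsc2 and p53 null MEFs carrying empty vector with compound for 24 h; percent of cells above a phospho-rpS6 to PI ratio cutoff in each well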
Outline: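 Immunofluorescence qHTS of rpS6 Ser235/236 phosphorylation: MEFs (Tsc2-/-, p53-/-) treated 24 h, 37 C, in DMEM + 10% FBS. Alexa-488 signal normalized to PI count, referenced to rapamycin (7.5 nM) and DMSO; PI cell number recorded for viability.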

[7] = High Content Imaging Cell-Based qHTS for Inhibitors of the mTORC1 Signaling Pathway in MEF (Tsc2-/-, p53-/-) Cells (AID 2666); conditions: at 38.3 µM (top of the series);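 note: percent of cells scored positive for phospho-rpS6 Ser235/236 immunostaining by imaging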
Outline: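 Cells were plated, dosed with compound after 24 hrs, and incubated another 24 hrs at 37 degree Celsius. Fixed cells were immunostained for phospho-rpS6 Ser235/236 and counterstained, and the normalized signal was scored as % active cells against rapamycin and DMSO controls.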

[8] = High Content Imaging Cell-Based qHTS for Inhibitors of the mTORC1 Signaling Pathway in MEF Cells (AID 2667);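 note: Tsc2-/- p53-/- MEFs stably re-expressing wild-type Tsc2 exposed 24 h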
Outline: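 Immunofluorescence for rpS6 phosphorylation in MEFs of Tsc2-/-, p53-/- background rescued with WT Tsc2. Compound exposure lasted 24 hrs. Inhibition was scored against rapamycin-treated control wells.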

[9] = Cytometry Cell-Based qHTS for Inhibitors of the mTORC1 Signaling Pathway in MEF cells (AID 2668); note: potency is the fitted concentration of half-maximal effect
Outline: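 In MEFs grown in DMEM + 10% FBS, a 24 hrs compound exposure preceded imaging of phospho-rpS6 Ser235/236 by laser-scanning cytometry.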

[10] = Validation screen for small molecules that induce DNA re-replication in MCF 10A normal breast cells (AID 463097); note: nearly all actives have a fitted effect of over 60% in size
Outline: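 Following 48 hr compound incubation (37 C, 5% CO2), MCF 10A cells receive Hoechst for 40 min at 37 C. Nuclei are then scanned (excitation 405 nm, emission 500-530 nm) for total fluorescence intensity.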

[11] = target: Ubiquitin carboxyl-terminal hydrolase 2 (Homo sapiens) (UniProt O75604); assay: qHTS Validation Assay for Inhibitors of Ubiquitin-specific Protease USP2a Using CHOP2 as the Reporter (AID 463106)
Outline: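 10nM USP2 core + cpd, 30min RT; add 25nM Ub-CHOP2/25nM substrate; 60min RT; FI 485/531nm. Buffer Tris pH 8.0, CaCl2, BME, CHAPS. Norm. to NEM = 100% inhibition; time-zero read flags fluorescent artifacts.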

[12] = target: Tumor susceptibility gene 101 protein (Homo sapiens) (UniProt Q99816); assay: qHTS Validation Assay for Iinhibitors of HIV-1 Budding by Blocking the Interaction of PTAP/TSG101 (AID 485342; calls by dose curve)
Outline: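 Compound wells held the Tsg101 binding domain (10 uM) and a FITC-conjugated PTAP peptide (50 nM) in buffer at pH 7.5 containing 0.15 M NaCl and 0.01% Tween 20; polarization was recorded after 20 min, r.t.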

[13] = qHTS Validation Assay to Find Inhibitors of Chronic Active B-Cell Receptor Signaling (AID 485345; active = well fitted curve in the direction sought with a large enough effect in the main read-out, with a control signal flat, not every such curve was filed as active)
Outline: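 Read-out: ratio of filter-corrected green (IkappaBalpha fusion) to red (native) luciferase signal in doxycycline-induced TMD8 cells after 4 h at 37C. Titration spanned 46 uM–3 nM; Data were normalised to basal cells and 10 uM MG-132 wells.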

[14] = target: Beta-2 adrenergic receptor (Homo sapiens) (UniProt P07550); assay: qHTS validation assay of beta-arrestin-biased ligands of beta2-adrenergic receptor (AID 485366)
Outline: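 Arrestin-recruitment (Tango) reporter: ligand-bound beta2-AR recruits beta-arrestin, releasing tTA, which upregulates luciferase. Titrations of up to 46 microM incubated 18 hr at 37 degrees C before luminescent readout.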

[15] = Quantitative high throughput screen for delayed death inhibitors of the malarial parasite plastid, 96 hour incubation (AID 488745);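 note: luciferase-expressing P. falciparum in erythrocytes at 2% hematocrit and 0.1% parasitemia; nearly all actives have a fitted effect of over 70% in size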
Outline: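 Growth of reporter-bearing P. falciparum in red cells is measured after 96 h with compound, covering two erythrocytic cycles. Luminescence from the integrated luciferase serves as the growth signal.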

[16] = Quantitative high throughput screen for delayed death inhibitors of the malarial parasite plastid, 48 hour incubation (AID 488752); note: nearly all actives have a fitted effect of over 65% in size
Outline: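 One parasite generation (48 h, 37 C, 5% CO2) of luciferase-reporter P. falciparum in erythrocytes is run with test compound; decreased luminescence indicates inhibited growth.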

[17] = target: Thioredoxin reductase 1, cytoplasmic (Rattus norvegicus) (UniProt O89049); assay: qHTS Assay for Substrates of Mammalian Selenoprotein Thioredoxin Reductase 1 (TrxR1) (AID 488772);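 note: NADPH fluorescence in the first read after selenite addition and not the 8 min delta; a drop in NADPH fluorescence below the no-compound background marks a TrxR1 substrate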
Outline: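 Quantitative HTS in Tris-HCl buffer at pH 7.5 with EDTA and Tween-20, using rat TrxR1, 400 uM NADPH and 400 uM selenite (final). A fall in initial NADPH fluorescence relative to background marked substrate behaviour.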

[18] = target: RecQ-like DNA helicase BLM (Homo sapiens) (UniProt P54132); assay: qHTS Validation Assay for Inhibitors of Bloom's syndrome helicase (BLM) (AID 2364)
Outline: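 Forked 20-bp duplex substrate (200 nM, TAMRA/BHQ-2) plus 2 mM ATP added after 15 min compound preincubation with 50 nM enzyme, pH 8.0, poly(dI-dC) 2.5 ug/ml. Strand separation followed by fluorescence (525/598 nm) over 2 h, normalized to enzyme-free and DMSO controls.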

[19] = target: ATP-dependent 6-phosphofructokinase (Trypanosoma brucei brucei) (UniProt O15648); assay: qHTS Validation Assay to Find Inhibitors of T. brucei phosphofructokinase (AID 485368); conditions: outcome: dose series up to 57.5 µM
Outline: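 Steps: substrate mix (0.5 mM F6P, 0.1 mM ATP, MgCl2, TEA pH 8.0); compound; 1.25 nM T. brucei PFK; 45 min RT; ATP depletion 10 min; ADP-to-ATP detection 10 min; luminescence read; curve fitting and classification.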

[20] = qHTS Assay for Identification of Small Molecule Inducers of Hypoxia Response (AID 2120; active = well fitted curve in the direction sought with a large enough effect in the signal ratio, with a control signal flat, not every such curve was filed as active; the % refers to the signal ratio)
Outline: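 Induction of beta-lactamase reporter activity was measured in CellSensor HRE-bla ME-180 cells after 17 h compound treatment at 37 degrees C, using CCF4 substrate and the 460nm/530nm emission ratio to derive AC50 values.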

Measured: Potency

Beta-2 adrenergic receptor (Homo sapiens), sequence (P07550 whole entry, looked up): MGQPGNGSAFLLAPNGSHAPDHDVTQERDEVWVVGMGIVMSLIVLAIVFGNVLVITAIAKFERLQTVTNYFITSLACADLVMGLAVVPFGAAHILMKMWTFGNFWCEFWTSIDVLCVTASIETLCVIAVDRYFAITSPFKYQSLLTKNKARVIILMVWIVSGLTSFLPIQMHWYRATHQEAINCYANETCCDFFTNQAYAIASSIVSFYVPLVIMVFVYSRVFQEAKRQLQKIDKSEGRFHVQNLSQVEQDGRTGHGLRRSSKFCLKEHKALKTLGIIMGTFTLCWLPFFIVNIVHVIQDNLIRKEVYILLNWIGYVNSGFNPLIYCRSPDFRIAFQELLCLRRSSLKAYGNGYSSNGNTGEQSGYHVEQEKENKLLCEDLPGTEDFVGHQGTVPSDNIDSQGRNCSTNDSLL
DNA polymerase III PolC-type (Bacillus subtilis (strain 168)), sequence (P13267 whole entry, looked up): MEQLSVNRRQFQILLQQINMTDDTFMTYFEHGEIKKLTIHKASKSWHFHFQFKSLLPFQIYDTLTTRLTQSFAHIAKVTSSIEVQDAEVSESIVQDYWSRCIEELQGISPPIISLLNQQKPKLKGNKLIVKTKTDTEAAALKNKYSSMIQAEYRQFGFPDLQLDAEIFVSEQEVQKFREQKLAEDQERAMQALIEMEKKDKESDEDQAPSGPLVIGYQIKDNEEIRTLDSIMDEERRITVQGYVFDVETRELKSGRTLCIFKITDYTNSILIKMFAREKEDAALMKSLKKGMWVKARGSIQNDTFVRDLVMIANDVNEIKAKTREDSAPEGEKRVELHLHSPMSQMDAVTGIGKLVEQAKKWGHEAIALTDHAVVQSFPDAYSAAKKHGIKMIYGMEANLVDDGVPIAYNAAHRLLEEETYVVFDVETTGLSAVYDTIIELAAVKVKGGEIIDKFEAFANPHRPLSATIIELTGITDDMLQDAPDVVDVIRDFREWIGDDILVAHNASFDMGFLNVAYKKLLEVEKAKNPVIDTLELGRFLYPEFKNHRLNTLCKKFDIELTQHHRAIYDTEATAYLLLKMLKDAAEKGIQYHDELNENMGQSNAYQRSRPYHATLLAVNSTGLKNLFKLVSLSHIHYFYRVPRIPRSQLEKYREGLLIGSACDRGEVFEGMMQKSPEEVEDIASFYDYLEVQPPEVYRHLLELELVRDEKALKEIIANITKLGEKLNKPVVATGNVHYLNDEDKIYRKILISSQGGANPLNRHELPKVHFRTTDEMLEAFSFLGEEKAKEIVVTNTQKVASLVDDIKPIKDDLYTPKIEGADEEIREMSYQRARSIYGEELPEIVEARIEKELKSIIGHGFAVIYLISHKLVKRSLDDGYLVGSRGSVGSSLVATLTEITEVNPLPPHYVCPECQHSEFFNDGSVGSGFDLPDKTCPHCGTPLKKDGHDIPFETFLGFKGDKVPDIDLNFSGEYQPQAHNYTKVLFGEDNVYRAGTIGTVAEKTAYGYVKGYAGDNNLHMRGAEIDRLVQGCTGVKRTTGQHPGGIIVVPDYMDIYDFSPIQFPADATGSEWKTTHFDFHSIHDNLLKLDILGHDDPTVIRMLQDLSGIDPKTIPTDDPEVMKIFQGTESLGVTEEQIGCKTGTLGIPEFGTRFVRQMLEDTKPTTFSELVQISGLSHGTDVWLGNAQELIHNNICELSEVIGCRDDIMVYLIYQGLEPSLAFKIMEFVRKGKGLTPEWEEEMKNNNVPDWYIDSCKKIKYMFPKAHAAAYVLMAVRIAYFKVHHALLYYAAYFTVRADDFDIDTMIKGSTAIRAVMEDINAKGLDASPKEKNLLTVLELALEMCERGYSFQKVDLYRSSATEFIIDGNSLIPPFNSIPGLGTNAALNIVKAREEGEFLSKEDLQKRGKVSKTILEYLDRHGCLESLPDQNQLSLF
RecQ-like DNA helicase BLM (Homo sapiens), sequence (P54132 whole entry, looked up): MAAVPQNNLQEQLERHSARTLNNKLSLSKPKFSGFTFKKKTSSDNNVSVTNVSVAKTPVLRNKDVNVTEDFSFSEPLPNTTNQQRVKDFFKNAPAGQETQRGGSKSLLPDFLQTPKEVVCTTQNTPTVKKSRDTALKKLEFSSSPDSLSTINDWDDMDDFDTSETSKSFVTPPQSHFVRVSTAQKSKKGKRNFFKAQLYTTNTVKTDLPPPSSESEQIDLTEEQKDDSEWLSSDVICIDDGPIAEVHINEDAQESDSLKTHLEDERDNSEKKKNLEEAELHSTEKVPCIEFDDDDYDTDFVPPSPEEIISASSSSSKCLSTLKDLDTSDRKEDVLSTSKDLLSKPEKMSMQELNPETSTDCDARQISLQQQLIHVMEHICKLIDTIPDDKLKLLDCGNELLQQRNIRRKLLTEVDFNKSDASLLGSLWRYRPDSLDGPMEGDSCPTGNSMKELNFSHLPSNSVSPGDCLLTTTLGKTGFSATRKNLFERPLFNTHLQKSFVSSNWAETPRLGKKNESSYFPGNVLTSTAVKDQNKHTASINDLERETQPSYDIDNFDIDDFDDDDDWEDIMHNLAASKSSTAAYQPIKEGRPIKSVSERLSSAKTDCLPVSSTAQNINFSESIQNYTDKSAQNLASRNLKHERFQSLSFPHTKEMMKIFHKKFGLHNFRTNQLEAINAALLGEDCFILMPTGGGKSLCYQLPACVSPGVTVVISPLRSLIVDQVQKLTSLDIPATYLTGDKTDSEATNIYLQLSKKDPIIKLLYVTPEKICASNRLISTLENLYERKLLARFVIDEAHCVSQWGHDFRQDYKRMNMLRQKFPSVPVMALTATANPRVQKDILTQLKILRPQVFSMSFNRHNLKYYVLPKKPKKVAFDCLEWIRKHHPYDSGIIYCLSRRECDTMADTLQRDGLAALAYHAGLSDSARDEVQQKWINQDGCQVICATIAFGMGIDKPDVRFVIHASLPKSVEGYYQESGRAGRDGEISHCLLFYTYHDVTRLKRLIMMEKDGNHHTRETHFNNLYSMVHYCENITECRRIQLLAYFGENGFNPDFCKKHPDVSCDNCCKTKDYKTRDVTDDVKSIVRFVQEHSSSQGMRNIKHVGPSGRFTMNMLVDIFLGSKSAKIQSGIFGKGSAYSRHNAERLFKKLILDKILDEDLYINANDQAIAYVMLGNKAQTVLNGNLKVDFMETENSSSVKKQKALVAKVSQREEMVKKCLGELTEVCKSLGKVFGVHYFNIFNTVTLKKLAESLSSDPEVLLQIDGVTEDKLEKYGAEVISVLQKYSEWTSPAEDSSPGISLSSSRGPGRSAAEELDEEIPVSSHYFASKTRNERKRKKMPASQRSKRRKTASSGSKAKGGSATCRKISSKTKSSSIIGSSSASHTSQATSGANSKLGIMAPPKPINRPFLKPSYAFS
Tumor susceptibility gene 101 protein (Homo sapiens), sequence (Q99816 whole entry, looked up, the tested form may be a part): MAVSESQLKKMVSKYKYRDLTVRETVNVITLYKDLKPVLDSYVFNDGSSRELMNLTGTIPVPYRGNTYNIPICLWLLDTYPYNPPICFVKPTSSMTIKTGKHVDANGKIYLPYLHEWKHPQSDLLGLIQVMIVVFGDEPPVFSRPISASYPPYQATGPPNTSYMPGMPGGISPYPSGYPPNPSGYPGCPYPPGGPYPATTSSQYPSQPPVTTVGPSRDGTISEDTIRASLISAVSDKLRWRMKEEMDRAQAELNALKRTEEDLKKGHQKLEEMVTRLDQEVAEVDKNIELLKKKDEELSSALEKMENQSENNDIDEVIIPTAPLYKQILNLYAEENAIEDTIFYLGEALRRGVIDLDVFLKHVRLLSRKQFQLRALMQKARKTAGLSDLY
Thioredoxin reductase 1, cytoplasmic (Rattus norvegicus), sequence (O89049 whole entry, looked up): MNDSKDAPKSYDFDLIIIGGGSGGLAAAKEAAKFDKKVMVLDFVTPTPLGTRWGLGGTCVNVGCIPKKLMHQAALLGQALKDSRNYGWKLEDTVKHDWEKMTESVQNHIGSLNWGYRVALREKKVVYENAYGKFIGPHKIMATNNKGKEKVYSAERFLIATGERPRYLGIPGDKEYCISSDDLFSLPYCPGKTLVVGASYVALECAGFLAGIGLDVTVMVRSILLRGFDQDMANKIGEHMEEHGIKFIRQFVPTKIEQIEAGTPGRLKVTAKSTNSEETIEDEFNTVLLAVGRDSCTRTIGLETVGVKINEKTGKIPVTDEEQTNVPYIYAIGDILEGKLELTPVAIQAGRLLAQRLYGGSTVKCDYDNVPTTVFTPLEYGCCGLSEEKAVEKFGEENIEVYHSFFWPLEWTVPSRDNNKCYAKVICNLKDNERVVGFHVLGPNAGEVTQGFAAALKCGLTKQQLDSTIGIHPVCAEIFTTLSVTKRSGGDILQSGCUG
Ubiquitin carboxyl-terminal hydrolase 2 (Homo sapiens), sequence (O75604 whole entry, looked up): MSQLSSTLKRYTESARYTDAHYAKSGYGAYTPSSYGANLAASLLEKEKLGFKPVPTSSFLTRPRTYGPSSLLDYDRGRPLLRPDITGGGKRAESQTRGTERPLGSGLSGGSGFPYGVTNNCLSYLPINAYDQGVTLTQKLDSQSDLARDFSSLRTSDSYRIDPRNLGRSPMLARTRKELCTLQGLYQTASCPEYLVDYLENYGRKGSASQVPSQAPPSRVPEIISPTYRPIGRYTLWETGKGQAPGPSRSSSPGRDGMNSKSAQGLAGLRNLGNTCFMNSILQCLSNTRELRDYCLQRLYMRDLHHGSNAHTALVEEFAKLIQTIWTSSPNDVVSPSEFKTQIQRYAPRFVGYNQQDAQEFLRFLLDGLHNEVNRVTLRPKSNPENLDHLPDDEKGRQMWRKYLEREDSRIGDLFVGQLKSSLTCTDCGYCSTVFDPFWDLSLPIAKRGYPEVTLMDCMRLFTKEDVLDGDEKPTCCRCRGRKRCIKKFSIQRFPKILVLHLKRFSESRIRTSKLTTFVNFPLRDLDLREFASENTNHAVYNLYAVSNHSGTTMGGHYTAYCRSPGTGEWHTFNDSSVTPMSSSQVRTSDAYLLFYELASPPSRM
Ferritin light chain (Equus caballus), sequence (P02791 2-175 limits assumed): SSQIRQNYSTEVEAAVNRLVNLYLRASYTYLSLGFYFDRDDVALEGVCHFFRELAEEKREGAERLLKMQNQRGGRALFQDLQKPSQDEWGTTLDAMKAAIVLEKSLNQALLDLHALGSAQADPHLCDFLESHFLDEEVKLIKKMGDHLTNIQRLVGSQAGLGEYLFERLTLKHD

C[N+](C)(C)CCCCCCCCCC[N+](C)(C)C
active: [1] 1.78 µM
inactive: [2] | [3] | [4]

CN(C)C/C=C(/c1ccc(Br)cc1)c1cccnc1
inactive: [3]

CCCCNc1c(C(=O)OCC)c(C)nc2c1cnn2CC
inactive: [3]

NCCc1cnc[nH]1
inactive: [3]

C=Cc1c(C)c2cc3[nH]c(cc4nc(cc5nc(cc1[nH]2)C(C)=C5CCC(=O)O)C(CCC(=O)O)=C4C)c(C)c3C=C
inactive: [3]

COc1cc2c(cc1OC)-c1cc(=Nc3c(C)cc(C)cc3C)n(C)c(=O)n1CC2
inactive: [3]

O=C(Nc1ccc([N+](=O)[O-])cc1Cl)c1cc(Cl)ccc1O
active: [3] 5.01 µM

NC(=O)CN1CCCC1=O
not listed: [18] | [19] | [20]
inactive: all other assays above

O=C(CCCN1CCC(O)(c2cccc(C(F)(F)F)c2)CC1)c1ccc(F)cc1
inactive: [3]

CC(N)C(=O)OC(C)(C)Cc1ccc(Cl)cc1 (stereo not given)
inactive: [2] | [5] | [18] | [3] | [10] | [15] | [16]
active: [1] 14.1 µM

CNC(=O)Oc1ccc2c(c1)[C@]1(C)CCN(C)[C@@H]1N2C
active: [1] 5.01 µM
inactive: [3] | [19]

CCCCCCCCC(=O)NCc1ccc(O)c(OC)c1
inactive: [1] | [5] | [3] | [10] | [15] | [16]

CCN(CC)CCOCCOC(=O)C1(c2ccccc2)CCCC1
inactive: [3]

NC(N)=N/N=C/c1c(Cl)cccc1Cl
active: [1] 6.31 µM
inactive: [18] | [3]

COc1ccc(C(=O)N2CCCC2=O)cc1
not listed: [18] | [20]
inactive: all other assays above

CC[C@H]1CN2CCc3cc(OC)c(OC)cc3[C@@H]2C[C@@H]1C[C@H]1NCCc2cc(OC)c(OC)cc21
active: [1] 0.112 µM | [9] 5.21 µM | [3] 0.158 µM

O=C(O)c1nn(Cc2ccc(Cl)cc2Cl)c2ccccc12
not listed: [13] | [20]
inactive: all other assays above

Oc1c(Br)cc(Br)cc1Br
inactive: [20]

C[C@@H]1C[C@@H]([C@H](O)CC2CC(=O)NC(=O)C2)C(=O)[C@@H](C)C1
inactive: [20]

CN(C)C(=S)SSC(=S)N(C)C
inactive: [20]

CCCCNc1ccc(C(=O)OCCN(C)C)cc1
inactive: [3]

CCN(CC)CC(=O)Nc1c(C)cccc1C
inactive: [3]

CNC(=O)Oc1cccc2ccccc12
inactive: [20]

NC(N)=NCCC[C@H](N)C(=O)O
inactive: [3]

Nc1c2c(nc3ccccc13)CCCC2
inactive: [3]

O=C1CC2(CCCC2)CC(=O)N1CCCCN1CCN(c2ncccn2)CC1
inactive: [3]

c1ccc2nc(N3CCNCC3)ccc2c1
inactive: [1] | [2] | [5] | [18] | [3] | [10] | [15] | [16]

O=C(c1ccc(F)cc1)C1CCN(CCn2c(=O)[nH]c3ccccc3c2=O)CC1
inactive: [3]

NC(N)=NC(=O)c1nc(Cl)c(N)nc1N
active: [1] 10 µM
inactive: [2] | [18] | [3] | [17]

COc1ccc(CN(CCN(C)C)c2ccccn2)cc1
inactive: [3]

OCCN1CCN(CCCN2c3ccccc3C=Cc3ccccc32)CC1
inactive: [3]

COP(=O)(OC)OC=C(Cl)Cl
inactive: [20]

C#CCN(C)Cc1ccccc1
inactive: [3]

COC(=O)C1=CCCN(C)C1
not listed: [18] | [20]
inactive: all other assays above

Brc1c(NC2=NCCN2)ccc2nccnc12
inactive: [2] | [3]

O=C(O)CCc1nc(-c2ccccc2)c(-c2ccccc2)o1
inactive: [3]

Cc1ccc(=O)n(-c2ccccc2)c1
inactive: [3]

COc1nc(C)nc(Cl)c1NC1=NCCN1
inactive: [3]

COc1ccc2c(c1)c(CC(=O)O)c(C)n2C(=O)c1ccc(Cl)cc1
inactive: [3]

CCCOc1ccccc1-c1nc2n[nH]nc2c(=O)[nH]1
inactive: [3]

— PubChem BioAssay (NCATS)
